Screening data from PubChem.
AMA1-RON2 inh: qHTS for Inhibitors of AMA1-RON; Towards Development of Antimalarial Drug Lead: Primary Screen. actives 0.2% (n = 360,000). AlphaScreen AMA1-biotinylated RON2 peptide binding. Potency, µM (doses to about 58.2 µM), inactives show top-dose activity change, negative = inhibition, hits mostly inhibitors. Plasmodium falciparum AMA1 (3D7) - RON2 peptide interaction;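 also: potency is read from the fitted curve at half-maximal effect; 0% = vehicle wells and -100% = peptide control; nearly all actives have a fitted effect of over 45% in size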
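AMA1 (3D7) with his tag at 25 nM final met compounds first, then biotinylated RON2 peptide at 25 nM; detection used donor plus acceptor beads, 10 µg/mL apiece, read by AlphaScreen after 30 min at room temperature.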
Pf growth 48h: Primary qHTS for delayed death inhibitors of the malarial parasite plastid, 48 hour incubation; P. falciparum luciferase growth in erythrocytes, 48 h; Potency, µM (top dose mostly 28.7 µM), inactives show at the highest dose activity change, negative = inhibition, actives largely listed as inhibitors; actives 5.9% (n = 310,000); AID 504832, 2011; also: potency is read from the fitted curve at half-maximal effect; % is scaled to controls: 0 for no effect and ±100 for the full control effect
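Cell-based growth assay: transgenic P. falciparum expressing firefly luciferase, cultured in red cells within RPMI 1640 containing 0.5% w/v Albumax, 24 mM bicarbonate and gentamycin. A drop in luciferase activity indicates inhibition.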
HCV inhibitor: qHTS Assay for Inhibitors of Hepatitis C Virus (HCV) | Huh7.5.1 HCVcc-Cre infection, luciferase reporter, 44 h | Potency, µM (titrated, usually from 41.8 µM), for the others: top-dose activity change, negative = inhibition, actives largely listed as inhibitors | actives 3.4% (n = 340,000) | AID 651820, 2012; also: potency is read from the fitted curve at half-maximal effect; % is scaled to controls: 0 for no effect and ±100 for the full control effect
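Antiviral activity was scored by luciferase reporter output from cells infected with HCVcc-Cre (~0.5 moi) in presence of compound, 44 h infection period, cells seeded 1,000/well 4 h prior.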
Shiga inhibitor: A qHTS for Small Molecule Inhibitors of Shiga Toxin. Vero cells, Shiga toxin protein synthesis inhibition reporter. inhibition, % at 38.7 µM. actives 9.2% (n = 290,000); in the data active = inhibition mostly above about 28%, no sharp cut-off; inactive = mostly below about 43%; also: 0% is about no effect
Cycloheximide cs: Cycloheximide Counterscreen for Small Molecule Inhibitors of Shiga Toxin; max response, %; actives 12% (n = 300,000); cell reporter, cycloheximide protein synthesis inhibition counterscreen; AID 2314, 2010; in the data active = max response mostly above about 13%, no sharp cut-off; inactive = mostly below about 14%; also: read at 38.3 µM for the half of the compounds with a filed dose; 0% is about no effect
Pf growth 96h: Primary qHTS for delayed death inhibitors of the malarial parasite plastid, 96 hour incubation. P. falciparum luciferase reporter growth, 96 h. Potency, µM (series often up to 28.7 µM), for inactives: at the highest dose activity change, negative = inhibition, usual class: inhibitors. actives 6.9% (n = 320,000). AID 504834, 2011; also: potency is read from the fitted curve at half-maximal effect; % is scaled to controls: 0 for no effect and ±100 for the full control effect
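Luminescence readout: decreased luciferase signal marks inhibited growth of reporter-expressing P. falciparum in infected red cells (2% hematocrit, 0.05% parasitemia final), exposed to compound two generations (96 h, 37 C, 5% CO2).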
An asterisk follows results filed as active; ? = inconclusive; / = no result shown. The list is not random: actives were taken first. Their share in the collection is about 21%. Unless noted, calls follow the shape of the dose curve; as a rule, active = well fitted curve in the direction sought with a large enough effect; inconclusive = small, poorly fitted or top-dose-only effect, or another doubt; inactive = no such curve, though single readings can be large; an effect the other way counts as inactive or inconclusive.

SMILES	AMA1-RON2 inh	Pf growth 48h	HCV inhibitor	Shiga inhibitor	Cycloheximide cs	Pf growth 96h
CN(C)c1ccc(CNC(=O)c2cc(S(=O)(=O)N3CCOCC3)cn2C)cc1	-4%	1%	3%	-2	-3	?
CN(C)CCCNC(=O)c1cc(Br)ccc1Cl	18%	/	7%	-20	-3	9.3µM*
CCc1nc2c(OCCn3cccc3)cccn2c1N(C)C(=O)c1ccc(OC)cc1	-15%	/	/	/	/	/
O=C1c2ccc(Cl)cc2S(=O)(=O)c2cccc(C(=O)N3CCC(Cc4ccccc4)CC3)c21	-23%	40%	?	/	/	1%
Cc1cc(C)c2nc(NNC(=O)c3cc(=O)c4ccccc4o3)sc2c1	80%	?	-22%	28	19*	?
CC(C)C1C(=O)N(Cc2cn(CCC3OCCCO3)nn2)CCS(=O)(=O)N1Cc1ccc(-c2ccc(Cl)nc2)cc1 (configuration not stated)	-1%	/	/	/	/	/
CCCC(=O)N=c1sc2c(OC)ccc(OC)c2n1C	3%	42%	-8%	-2	-3	44%
CNc1ccc(C(=O)OCC(=O)Nc2ccnn2C(C)C)cc1[N+](=O)[O-]	-3%	?	9%	/	/	?
O=C(CCl)Nc1c(C(=O)Nc2ccc3c(c2)OCCO3)oc2ccccc12	-1%	-5%	?	84*	69*	?
Nc1c(C(=O)N2CCCC2)sc2nc(-c3ccccc3)ccc12	11%	135%	-12%	75*	39*	100%
CCOC(=O)c1cnc(-n2nc(C)cc2C)nc1N(C)C	46%	?	14%	48*	18*	/
CCn1c(-c2ccc3ncccc3c2)n[nH]c1=S	64%	20%	-7%	24	-3	4%
O=C(COC(=O)c1ccccc1NCCO)Nc1cccc(S(=O)(=O)NC2=NCCCCC2)c1	9%	-6%	-5%	/	/	?
COc1ncc(-c2ccc(N3C(c4ccsc4)=Cc4ccc(F)cc4C3CC(C)=O)cc2)cn1 (configuration not stated)	8%	/	/	/	/	/
CS(=O)(=O)N(CC(=O)N1CCCCC1)c1cccc(F)c1	-3%	22%	1%	-8	-3	-15%
COc1ccc(C(=O)N/N=C/c2ccc(OC)c(CN3CCCc4ccccc43)c2)cc1	?	1.2µM*	6.3µM*	1	9.4*	18%
Cc1cc(/C=C2\C(=O)NC(=O)N(Cc3ccco3)C2=O)c(C)n1-c1ccc(O)cc1	-6%	0%	-23%	15	17*	29%
Cc1ccc(CN(C(=O)c2cccs2)C2CCS(=O)(=O)C2)cc1 (configuration not stated)	-1%	?	0%	-6	-2	-48%
COCCN(Cc1ccccc1)C(=O)c1cccc(S(=O)(=O)N(C)c2c(C)n(C)n(-c3ccccc3)c2=O)c1	24%	?	27%	/	/	-22%
CCC1(C(=O)c2ccccc2)C(c2ccc([N+](=O)[O-])cc2)C1(C(=O)OC)C(=O)OC (configuration not stated)	3%	13µM*	?	-11	1	18%
Cc1ccc(OCC(=O)N2CCN(C)CC2)c(Br)c1	0%	45%	18%	93*	21*	140%
COc1cc(SC)ccc1C(=O)Nc1cccc(S(=O)(=O)NC2=NCCCCC2)c1	-5%	?	-28%	/	/	?
CCSc1nnc(NC(=O)C2Cc3ccccc3CN2S(=O)(=O)CC)s1 (configuration not stated)	63%	-7%	-7%	30	30*	13µM*
COC(=O)C1=C(C)N(Cc2ccccc2)C(=NCCc2c[nH]c3ccccc23)N[C@H]1c1cccc(C(F)(F)F)c1	-25%	?	?	6	-2	13µM*
COc1cccc(-c2csc(N3CCN(C(=S)Nc4ccccc4Cl)CC3)n2)c1	13%	13µM*	?	20	8	?
O=C(OCCN1CCCCC1)c1cccc(F)c1	44%	44%	16%	-8	11	5.9µM*
CC(C)=NOc1nc(N(C)C)nc(N2CCOCC2)n1	8%	7%	1%	-11	5	1%
